From PubChem BioAssay AID1159580 (chemical genetic matrix, 2015)
Out of some 5,500 compounds screened, about 2,000 (36%) were called active. About 18% were inconclusive and are not listed. No stated cut-off is given here; in the data, active means normalized growth mostly below about 0.91 (no sharp cut-off); inconclusive means no clear call, values can overlap the other calls; inactive means mostly above about 0.92. Some of the results follow.

Test: chemical genetic growth profiling, strain panel (AID 1159580);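 further: tested at 20 µM; growth read once vehicle control cultures reached saturation at 30 °C; 1 = growth at the plate median or of vehicle wells; lower values mean less growth of the strain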
Details: S. cerevisiae deletion strains, growth OD

Measured: normalized growth

CC(C)Oc1ccc2c(=O)cc(-c3ccccc3)oc2c1
inactive: locus YAL021C, strain ccr4, active compounds read low 0.956 | locus YAL026C, strain drs2, active compounds read low 0.934 | locus YAL030W, strain snc1, active compounds read low 0.955 | locus YBL061C, strain skt5, active compounds read low 0.929 | locus YBR009C, strain hhf1, active compounds read low 0.952 | locus YBR023C, strain chs3, active compounds read low 0.944 | locus YBR171W, strain sec66, active compounds read low 0.912 | locus YBR229C, strain ROT2, active compounds read low 0.915 | locus YBR231C, strain swc5, active compounds read low 0.937 | locus YBR279W, strain paf1, active compounds read low 0.963 | locus YCL011C, strain gbp2, active compounds read low 0.923 | locus YCL016C, strain dcc1, active compounds read low 0.94 | locus YCL069W, strain vba3, active compounds read low 0.95 | locus YCR088W, strain abp1, active compounds read low 0.933 | locus YDL005C, strain med2, active compounds read low 0.96 | locus YDL035C, strain GPR1, active compounds read low 0.984 | locus YDL040C, strain nat1, active compounds read low 0.953 | locus YDL074C, strain BRE1, active compounds read low 0.871 | locus YDL101C, strain DUN1, active compounds read low 0.938 | locus YDR001C, strain nth1, active compounds read low 0.943 | locus YDR069C, strain doa4, active compounds read low 0.972 | locus YDR150W, strain NUM1, active compounds read low 0.937 | locus YDR159W, strain sac3, active compounds read low 0.919 | locus YDR162C, strain NBP2, active compounds read low 0.953 | locus YDR195W, strain ref2 1.03 | locus YDR297W, strain sur2, active compounds read low 0.95 | locus YDR334W, strain swr1, active compounds read low 0.953 | locus YDR335W, strain msn5, active compounds read low 0.962 | locus YEL037C, strain rad23, active compounds read low 0.953 | locus YEL061C, strain CIN8 (second series), active compounds read low 0.916 | locus YER015W, strain faa2, active compounds read low 0.962 | locus YER016W, strain bim1, active compounds read low 0.956 | locus YER111C, strain swi4, active compounds read low 0.959 | locus YER167W, strain BCK2, active compounds read low 0.925 | locus YFR010W, strain ubp6, active compounds read low 0.936 | locus YGL167C, strain pmr1, active compounds read low 0.946 | locus YGL173C, strain kem1, active compounds read low 0.943 | locus YGL240W, strain doc1, active compounds read low 0.901 | locus YGL248W, strain PDE1, active compounds read low 0.912 | locus YGL253W, strain hxk2, active compounds read low 0.926 | locus YGR078C, strain PAC10, active compounds read low 0.903 | locus YGR135W, strain pre9, active compounds read low 0.907 | locus YGR252W, strain gcn5, active compounds read low 0.827 | locus YHR013C, strain ard1, active compounds read low 0.859 | locus YHR027C, strain rpn1, active compounds read low 0.947 | locus YHR030C, strain SLT2, active compounds read low 0.92 | locus YIL066C, strain RNR3, active compounds read low 0.939 | locus YIL073C, strain SPO22, active compounds read low 0.921 | locus YJL092W, strain hpr5, active compounds read low 0.928 | locus YJL095W, strain BCK1 (second series), active compounds read low 0.948 | locus YJL095W, strain BCK1, active compounds read low 0.888 | locus YJL115W, strain asf1, active compounds read low 0.958 | locus YJL154C, strain vps35, active compounds read low 0.952 | locus YJL164C, strain tpk1, active compounds read low 0.923 | locus YJL187C, strain SWE1 (second series), active compounds read low 0.906 | locus YJL187C, strain SWE1, active compounds read low 0.951 | locus YJR043C, strain POL32, active compounds read low 0.941 | locus YJR075W, strain HOC1, active compounds read low 0.904 | locus YKL160W, strain elf1, active compounds read low 0.913 | locus YKL190W, strain CNB1, active compounds read low 0.945 | locus YKR026C, strain gcn3, active compounds read low 0.934 | locus YKR091W, strain srl3, active compounds read low 0.965 | locus YLL001W, strain dnm1, active compounds read low 0.951 | locus YLL026W, active compounds read low 0.955 | locus YLL041C, strain sdh2, active compounds read low 0.957 | locus YLR027C, strain aat2, active compounds read low 0.957 | locus YLR039C, strain RIC1, active compounds read low 0.815 | locus YLR058C, strain SHM2, active compounds read low 0.915 | locus YLR258W, strain gsy2, active compounds read low 0.948 | locus YLR262C, strain YPT6, active compounds read low 0.861 | locus YLR268W, strain sec22, active compounds read low 0.906 | locus YLR342W, strain FKS1 (second series), active compounds read low 0.911 | locus YLR342W, strain FKS1, active compounds read low 0.916 | locus YLR357W, strain rsc2, active compounds read low 0.869 | locus YLR370C, strain arc18, active compounds read low 0.941 | locus YLR384C, strain iki3, active compounds read low 0.944 | locus YML032C, strain rad52, active compounds read low 0.908 | locus YML120C, strain ndi1, active compounds read low 0.963 | locus YMR058W, strain fet3, active compounds read low 0.916 | locus YMR125W, strain sto1, active compounds read low 0.953 | locus YMR129W, active compounds read low 0.952 | locus YMR231W, strain pep5, active compounds read low 0.969 | locus YMR263W, strain SAP30, active compounds read low 0.893 | locus YMR307W, strain GAS1, active compounds read low 0.791 | locus YNL067W, strain RPL9B, active compounds read low 0.93 | locus YNL128W, strain TEP1, active compounds read low 0.941 | locus YNL209W, strain ssb2, active compounds read low 0.971 | locus YNL233W, strain BNI4, active compounds read low 0.901 | locus YNL248C, strain rpa49, active compounds read low 0.919 | locus YNL322C, strain KRE1 (second series), active compounds read low 0.946 | locus YNR049C, strain mso1, active compounds read low 0.943 | locus YOL012C, strain htz1 1.5 | locus YOR001W, strain rrp6, active compounds read low 0.896 | locus YOR061W, strain CKA2, active compounds read low 0.912 | locus YOR070C, strain gyp1, active compounds read low 0.961 | locus YOR080W, strain dia2, active compounds read low 0.965 | locus YOR083W, strain WHI5, active compounds read low 0.928 | locus YOR106W, strain vam3, active compounds read low 0.917 | locus YOR136W, strain idh2, active compounds read low 0.938 | locus YOR184W, strain ser1, active compounds read low 0.9 | locus YOR265W, strain rbl2, active compounds read low 0.96 | locus YPL078C, strain atp4, active compounds read low 0.905 | locus YPL106C, strain sse1, active compounds read low 0.928 | locus YPL240C, strain hsp82, active compounds read low 0.95 | strain wtn01, active compounds read low 0.909
active: locus YAL013W, strain DEP1, active compounds read low 0.892 | locus YBR021W, strain FUR4, active compounds read low 0.844 | locus YCL029C, strain bik1, active compounds read low 0.88 | locus YCL061C, strain MRC1, active compounds read low 0.918 | locus YDL185W, strain tfp1, active compounds read low 0.423 | locus YDL192W, strain arf1, active compounds read low 0.884 | locus YDR101C, strain arx1, active compounds read low 0.906 | locus YDR137W, strain rgp1, active compounds read low 0.834 | locus YDR318W, strain mcm21, active compounds read low 0.885 | locus YDR388W, active compounds read low 0.876 | locus YDR392W, strain spt3, active compounds read low 0.358 | locus YDR502C, strain sam2, active compounds read low 0.904 | locus YEL003W, strain gim4, active compounds read low 0.887 | locus YEL061C, strain CIN8, active compounds read low 0.923 | locus YER110C, active compounds read low 0.886 | locus YER155C, strain BEM2 (second series), active compounds read low 0.679 | locus YER155C, strain BEM2, active compounds read low 0.85 | locus YGL078C, strain dbp3, active compounds read low 0.815 | locus YGL086W, strain mad1, active compounds read low 0.91 | locus YGL227W, strain vid30, active compounds read low 0.905 | locus YHR079C, strain IRE1 (second series), active compounds read low 0.888 | locus YHR094C, strain hxt1, active compounds read low 0.879 | locus YHR129C, strain ARP1, active compounds read low 0.916 | locus YHR142W, strain chs7, active compounds read low 0.735 | locus YHR200W, strain rpn10, active compounds read low 0.869 | locus YIL125W, strain kgd1, active compounds read low 0.715 | locus YIR030C, strain dcg1, active compounds read low 0.878 | locus YJL129C, strain trk1, active compounds read low 0.815 | locus YJL134W, strain LCB3, active compounds read low 0.909 | locus YJL166W, strain qcr8, active compounds read low 0.893 | locus YJL168C, strain set2, active compounds read low 0.872 | locus YKL009W, strain mrt4, active compounds read low 0.452 | locus YKL068W, active compounds read low 0.797 | locus YKL085W, strain MDH1 (second series), active compounds read low 0.667 | locus YKL085W, strain MDH1, active compounds read low 0.667 | locus YKR001C, strain vps1, active compounds read low 0.83 | locus YLR102C, strain apc9, active compounds read low 0.881 | locus YLR221C, strain rsa3, active compounds read low 0.895 | locus YLR262C, strain YPT6 (second series), active compounds read low 0.821 | locus YLR320W, strain mms22, active compounds read low 0.785 | locus YLR330W, strain CHS5, active compounds read low 0.896 | locus YLR371W, strain rom2, active compounds read low 0.898 | locus YLR418C, strain cdc73, active compounds read low 0.814 | locus YML016C, strain PPZ1, active compounds read low 0.91 | locus YML124C, strain tub3, active compounds read low 0.867 | locus YMR078C, strain ctf18, active compounds read low 0.839 | locus YMR205C, strain PFK2, active compounds read low 0.844 | locus YMR223W, strain ubp8, active compounds read low 0.9 | locus YNL071W, strain lat1, active compounds read low 0.734 | locus YNL250W, strain rad50, active compounds read low 0.767 | locus YNL271C, strain bni1, active compounds read low 0.794 | locus YNL298W, strain CLA4, active compounds read low 0.538 | locus YNL307C, strain MCK1, active compounds read low 0.848 | locus YNR052C, strain pop2, active compounds read low 0.908 | locus YOL147C, strain pex11, active compounds read low 0.872 | locus YOR069W, strain VPS5, active compounds read low 0.925 | locus YOR144C, strain elg1, active compounds read low 0.874 | locus YOR270C, strain vph1, active compounds read low 0.731 | locus YOR290C, strain snf2, active compounds read low 0.797 | locus YOR316C, strain cot1, active compounds read low 0.875 | locus YPL051W, strain arl3, active compounds read low 0.897 | locus YPR119W, strain clb2, active compounds read low 0.856 | locus YPR141C, strain kar3, active compounds read low 0.802 | locus YPR163C, strain tif3, active compounds read low 0.906 | locus YPR167C, strain met16, active compounds read low 0.873
